hDAT+cocaine: human DAT dopamine uptake with cocaine, either direction | Q01959 | LLC-PK1 hDAT cells, [14C]-dopamine uptake with cocaine IC80; actives deviate in either direction | B-score at 10 µM | actives 1.3% (n = 110,000) | AID 449768;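 active means Z score or B-score, a plate-position-corrected score, falls beyond the plate's 99.7% confidence bounds, in either direction; inactive means both scores lie inside the 99.7% bounds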
TNAP act mid DEA: activates human TNAP at intermediate phosphate acceptor concentration. P05186. purified TNAP, CDP-star luminescence, 100 mM DEA, 30 min; hits give high values; scale: 0 levamisole-inhibited, 1 vehicle-only enzyme. activation factor at 20 µM. 64,000 tested, under 10 active. AID 813;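 active means activation factor of at least 2 at 20 µM, relative to controls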
PLAP activator: activators of human placental alkaline phosphatase; P05187; purified PLAP enzyme, luminescent substrate read-out; hits give high values; activation fold at 20 µM; actives 1.2% (n = 96,000); in the data active means activation fold above about 2
D1 mod: allosterically modulates the human D1 dopamine receptor; P21728; HEK293 D1, CRE-luciferase, dopamine EC30 potentiation; actives deviate in either direction; B-score at 10 µM; actives 5.9% (n = 58,000);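 active means luminescence count or its row- and column-corrected plate score outside the 99.7% band of the plate's sample wells, on either side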
Target sequence (P21728 whole entry, looked up): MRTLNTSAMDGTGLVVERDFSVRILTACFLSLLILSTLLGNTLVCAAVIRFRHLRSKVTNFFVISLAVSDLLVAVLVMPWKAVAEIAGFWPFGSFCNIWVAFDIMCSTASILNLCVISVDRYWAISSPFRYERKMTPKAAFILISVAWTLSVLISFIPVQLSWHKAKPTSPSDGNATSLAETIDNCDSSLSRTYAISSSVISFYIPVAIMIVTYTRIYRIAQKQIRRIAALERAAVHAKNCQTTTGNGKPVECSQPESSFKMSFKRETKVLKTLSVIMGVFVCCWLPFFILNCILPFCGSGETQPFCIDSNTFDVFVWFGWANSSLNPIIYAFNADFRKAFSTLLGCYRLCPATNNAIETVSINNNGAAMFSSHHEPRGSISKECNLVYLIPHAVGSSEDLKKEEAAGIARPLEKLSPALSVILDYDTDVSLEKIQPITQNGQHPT
HePTP inhibitor: human HePTP phosphatase inhibition | P35236 | recombinant HePTP phosphatase activity, OD absorbance | inhibition, % at 20 µM | actives 0.64% (n = 110,000) | AID 521; in the data active means inhibition above about 50%
Candida biofilm: kills Candida albicans biofilms. C. albicans biofilm + clotrimazole, Alamar Blue. inhibition, % at 6 µM. actives 0.14% (n = 85,000);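 active means inhibition above 20%; inactive means inhibition below 20%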;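 further: preformed 24 hr biofilms exposed to compound for 48 hr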
A number is an active result; – = inactive; · = not tested or not shown. This excerpt belongs to a sample that is enriched for hits.

SMILES	hDAT+cocaine	TNAP act mid DEA	PLAP activator	D1 mod	HePTP inhibitor	Candida biofilm
O=C(O)/C(=C/C(=O)c1ccccc1)N=Nc1c(O)[nH]c2ccccc12	·	·	·	·	–	·
O=C(c1ccc(Br)o1)N1CCN(c2ccc([N+](=O)[O-])cc2)CC1	·	·	·	·	103	·
CCOC(=O)c1c(NC(=O)c2cc(OC)c(OC)c(OC)c2)sc2c1CCC(C)C2 (stereo not drawn)	·	·	·	·	–	·
O=C(Nc1ccc(N2CCCC2=O)cc1)c1cccc(F)c1	–	–	–	–	–	–
O=C1/C(=C\c2cccc3ccccc23)SC(=S)N1CCc1ccccc1	·	·	·	·	–	·
Cc1ccc2cc(C3=C/C(=C/c4ccc([N+](=O)[O-])o4)C(=O)O3)ccc2c1	·	·	·	·	–	·
CCc1nnc(NC(=O)CSc2nc3ccccc3[nH]2)s1	·	·	·	·	–	·
Cc1ccnc(NC(=O)c2cccc(NS(=O)(=O)c3ccccc3C)c2)c1	0.47	·	–	·	·	·
CC(=O)N/N=C/c1cc(C)n(-c2ccc(Cl)cc2Cl)c1C	·	·	·	·	–	·
COc1ccc(N2CCN(C(=O)c3cc4c(-c5cccc(OC)c5)nn(C)c4s3)CC2)cc1	2	–	–	–	–	–
Cc1cc(NC(=O)c2ccc(-c3ccc(Cl)cc3)o2)ccc1NC(=O)c1ccco1	·	·	·	·	61	·
CCOC(=O)c1sc(NC(=O)c2c(-c3ccccc3Cl)noc2C)c(C(=O)OCC)c1C	·	·	·	·	–	·
S=C1NC(=S)/C(=C\c2ccc(-c3ccc(Br)cc3)o2)S1	·	·	·	·	93	·
COc1ccc(OCC(=O)N2c3ccccc3Sc3ccc(C(F)(F)F)cc32)cc1	·	·	·	·	–	·
Cc1ccc(Cl)cc1N1CCN(C(=O)Cc2cn(C)c3ccccc23)CC1	–	·	2	·	·	–
O=C1C2C3CC(C(Br)C3Br)C2C(=O)N1c1ccccn1 (stereo not drawn)	-7.9	·	–	·	·	·
O=C(c1cn(-c2ccccc2)nc1-c1ccncc1)n1nnc2ccccc21	–	–	·	12	–	–
COc1ccc(N2CCN(c3ncnc4c3[nH]c3ccccc34)CC2)cc1	–	·	–	·	·	–
CCCCCCCCNc1nc(OC)nc(OC)n1	·	·	·	·	68	·
COc1ccc(Cl)cc1Nc1nc(-c2sc(NC(=O)c3ccccc3)nc2C)cs1	–	·	–	·	·	·
COc1ccc(-c2nc3n(n2)C(c2ccccc2)C2=C(CCCC2=O)N3)cc1OC (stereo not drawn)	–	–	–	–	–	–
Nc1nc(-c2ccc(-n3nncc3-c3ccccc3)cc2)cs1	·	·	·	·	–	·
O=C(NCCCCNc1ccc(C(F)(F)F)cc1[N+](=O)[O-])c1ccc(Cl)cc1	·	·	·	·	–	·
Cc1ccc2[nH]c3nc(N/N=C/c4ccc([N+](=O)[O-])cc4)nnc3c2c1	·	·	·	·	–	·
Cc1nc2ccccc2c2oc(C(=O)NCC3COc4ccccc4O3)cc12 (stereo not drawn)	–	–	–	-3.5	–	–
SMILES	hDAT+cocaine	TNAP act mid DEA	PLAP activator	D1 mod	HePTP inhibitor	Candida biofilm
CCOc1ccc2nc(SCC(=O)Nc3ccc4c(c3)OCCO4)[nH]c2c1	–	·	2.1	·	·	–
Cc1ccc(CNc2ccc3c(c2)OCO3)cc1	–	–	–	-4.97	–	–
C[C@@H](C(=O)NCc1ccccc1)N1C(=O)C2CC=CCC2C1=O (stereo partly drawn)	–	·	–	·	·	–
O=C(Nc1ccc(I)cc1Cl)c1cccc([N+](=O)[O-])c1	·	·	·	·	–	·
C=CCOc1ccc(/C=C2\SC(=Nc3ccccc3)NC2=O)cc1OC	·	·	·	·	64	·
O=C(COc1ccc2ccccc2c1)NCCCN1CCOCC1	·	·	·	·	–	·
Cc1cc(C)c(NC(=O)C(C)Oc2cccc(Cl)c2)c(C)c1 (stereo not drawn)	·	·	·	·	–	·
Cc1ccc(/C(O)=C2\C(=O)C(=O)N(CCCC(=O)O)C2c2ccccc2Cl)cc1 (stereo not drawn)	·	·	·	·	–	·
CCOc1cc(/C=C2\SC(=S)NC2=O)ccc1OC(C)=O	·	·	·	·	–	·
Cc1ccc2[nH]c(O)c(N=Nc3ccc([N+](=O)[O-])cc3[N+](=O)[O-])c2c1Br	·	·	·	·	–	·
CN1CCN(Cn2c(O)c(N=NC(=O)c3ccccc3Cl)c3ccccc32)CC1	·	·	·	·	–	·
CCN(CC)CCNC(=O)C12CC3CC(C)(CC(C)(C3)C1)C2	–	·	2.1	·	·	–
O=c1cc(-c2ccc([N+](=O)[O-])cc2)nc2cc(-c3cccc(Cl)c3)[nH]n12	·	·	·	·	78	·
CCN(CC)CCCOc1ccccc1Br	·	·	·	·	–	·
CN1CCN(c2ccc(NC(=O)c3cccc(OCc4ccccc4)c3)cc2)CC1	·	–	–	-5.9	–	–
CCOC(=O)c1c(C)[nH]c(N=Nc2cccc(OC)c2)c1C	·	·	·	·	103.3	·
CCOC(=O)c1nnn(-c2nonc2N)c1-c1ccccc1	–	–	–	9	–	–
COC(=O)C1C(O)=C(C=NCC(C)N=CC2=C(O)C(C(=O)OC)C(C)(C)CC2=O)C(=O)CC1(C)C (stereo not drawn)	–	–	2.2	–	–	–
CCOC(=O)c1c(C)[nH]c(N=Nc2cccc(C)c2)c1C	–	·	–	·	·	–
CC(=O)Nc1ccc(NS(=O)(=O)c2c(C)cc(C)cc2C)cc1	·	·	·	·	101	·
Cc1cc(=O)[nH]c(N/N=C/c2ccc(Br)cc2)n1	·	·	·	·	–	·
CCOC(=O)c1c(-c2ccc(OC)cc2)csc1NC(=O)C1CC=CCC1C(=O)O (stereo not drawn)	·	·	·	·	105.1	·
O=C(CCl)Nc1ccccc1Sc1ccccc1	–	·	–	·	·	·
CN(C)C=Nc1ncc2c3ccccc3n(CCN(C)C)c2c1C#N	2.9	–	–	–	–	–
CN(CC(=O)Nc1ccccc1Br)Cc1nc2ccccc2c(=O)[nH]1	–	·	2.4	·	·	·
SMILES	hDAT+cocaine	TNAP act mid DEA	PLAP activator	D1 mod	HePTP inhibitor	Candida biofilm
CCN(CCCNc1ncnc2nc[nH]c12)c1cccc(C)c1	–	–	2.1	·	–	–
COC(=O)c1ccc(NC(=O)CN(C2CCCCC2)S(C)(=O)=O)cc1	–	–	2	–	–	–
O=C(Nc1cnc2ccccc2c1)c1ccco1	–	–	–	-4.5	–	–
O=C1C(C=NCc2ccc3c(c2)OCO3)=C(O)c2ccccc21	·	·	·	·	–	·
NC(=O)c1ccsc1NC(=O)COc1ccccc1	–	–	–	–	–	–
CN(C1=NC(=O)S/C1=C\c1ccc([N+](=O)[O-])cc1)c1ccc(O)cc1	·	·	·	·	56	·
CC1=C(C(=O)OC(C)C)C(c2ccc(C)s2)NC(=O)N1C (stereo not drawn)	·	·	·	·	–	·
O=c1c2ccccc2nc2ccc3nnnn3n12	·	·	·	·	–	·
O=C(COc1ccc(Cl)cc1)Nc1ccc(OC(F)(F)F)cc1	·	·	·	·	–	·
COc1cccc(C2/C(=C(\O)c3ccccc3)C(=O)C(=O)N2CCN(C)C)c1 (stereo not drawn)	·	·	·	·	–	·
COc1ccccc1NC(=O)c1oc2ccccc2c1NC(=O)c1cc(OC)c(OC)c(OC)c1	·	–	·	14	–	–
CCC(C)c1ccc(NC(=O)c2ccc3c(c2)OCCO3)c(O)c1 (stereo not drawn)	·	·	·	·	–	·

Source: PubChem BioAssay
